What all share (experiment): DAPPL (digital affinity profiling via proximity ligation, sequencing); 10 mM Tris-HCl pH 7.5, 50 mM NaCl, 1 mM DTT, 4% glycerol, room temperature, 30 min; GST-TFs on glutathione beads, 16-mer random dsDNA library, 0.1% formaldehyde crosslink after washing; high values mean tight binding
One experiment concerns the target T1, FLI1 (Homo sapiens, UniProt Q01543 1-452).
T1 sequence: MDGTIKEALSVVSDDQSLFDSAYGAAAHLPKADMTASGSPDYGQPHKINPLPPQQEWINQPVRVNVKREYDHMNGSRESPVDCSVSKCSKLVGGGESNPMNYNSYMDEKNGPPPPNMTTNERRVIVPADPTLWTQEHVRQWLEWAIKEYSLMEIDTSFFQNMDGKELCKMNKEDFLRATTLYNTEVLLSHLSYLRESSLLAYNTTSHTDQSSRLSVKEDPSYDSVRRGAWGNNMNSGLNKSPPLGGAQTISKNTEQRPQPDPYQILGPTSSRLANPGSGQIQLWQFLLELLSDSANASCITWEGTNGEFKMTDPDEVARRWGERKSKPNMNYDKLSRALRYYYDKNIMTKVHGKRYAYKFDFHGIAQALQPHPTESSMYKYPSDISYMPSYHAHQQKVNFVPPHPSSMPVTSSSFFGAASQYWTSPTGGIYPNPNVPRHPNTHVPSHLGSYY
Particulars: protein: recombinant; tags: N-terminal GST; dsDNA, one strand shown. Put shortly: (§1)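 In yeast, human transcription factors were expressed with a GST fusion, then pulled down on glutathione beads and given DNA barcodes. Pooled with a tag-only sample, they were exposed to 200 nmole of a 16-mer random double-stranded DNA library (Tris/NaCl/DTT/glycerol buffer, room temperature, 30 min), washed, crosslinked with 0.1% formaldehyde, proximity-ligated using BsaI/T4 ligase for 1 h at 37 °C, PCR-amplified and read on an Illumina NextSeq500. Each hexamer's frequency of reads for a factor, divided by the matching frequency for the tag-only sample, gives the binding signal.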

A further experiment addresses T2, ELK1 (Homo sapiens, UniProt P19419 1-428).
T2 sequence: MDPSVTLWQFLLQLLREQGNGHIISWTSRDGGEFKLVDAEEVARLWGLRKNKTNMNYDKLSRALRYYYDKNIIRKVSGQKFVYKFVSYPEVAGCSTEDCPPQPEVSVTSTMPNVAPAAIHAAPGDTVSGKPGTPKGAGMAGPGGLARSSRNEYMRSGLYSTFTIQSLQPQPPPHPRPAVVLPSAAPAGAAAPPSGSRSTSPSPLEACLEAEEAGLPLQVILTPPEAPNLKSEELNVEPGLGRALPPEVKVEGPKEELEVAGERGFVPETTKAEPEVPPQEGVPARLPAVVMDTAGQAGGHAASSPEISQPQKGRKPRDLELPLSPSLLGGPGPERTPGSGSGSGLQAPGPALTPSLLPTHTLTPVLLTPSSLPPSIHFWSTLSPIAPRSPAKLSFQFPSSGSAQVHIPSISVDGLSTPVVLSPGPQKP
Particulars: protein: recombinant; tags: N-terminal GST; dsDNA, one strand shown. Put shortly:
as §1

Another experiment concerns the target T3, GABPA (Homo sapiens, UniProt Q06546 1-454).
T3 sequence: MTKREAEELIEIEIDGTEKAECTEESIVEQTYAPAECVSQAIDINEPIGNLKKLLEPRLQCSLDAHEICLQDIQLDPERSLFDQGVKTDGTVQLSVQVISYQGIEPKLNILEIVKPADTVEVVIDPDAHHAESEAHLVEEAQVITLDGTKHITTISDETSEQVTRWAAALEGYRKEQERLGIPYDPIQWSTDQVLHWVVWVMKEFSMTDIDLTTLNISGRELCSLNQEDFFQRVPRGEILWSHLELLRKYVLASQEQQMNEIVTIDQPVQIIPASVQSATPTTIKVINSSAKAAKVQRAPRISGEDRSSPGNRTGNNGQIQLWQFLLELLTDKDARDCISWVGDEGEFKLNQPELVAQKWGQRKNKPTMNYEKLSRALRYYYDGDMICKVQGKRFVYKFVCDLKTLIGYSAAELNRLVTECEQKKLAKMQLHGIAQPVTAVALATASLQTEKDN
Particulars: protein: recombinant; tags: N-terminal GST; dsDNA, one strand shown. Put shortly: as §1

The target in a further experiment is T4, ERG (Homo sapiens, UniProt P11308 1-479).
T4 sequence: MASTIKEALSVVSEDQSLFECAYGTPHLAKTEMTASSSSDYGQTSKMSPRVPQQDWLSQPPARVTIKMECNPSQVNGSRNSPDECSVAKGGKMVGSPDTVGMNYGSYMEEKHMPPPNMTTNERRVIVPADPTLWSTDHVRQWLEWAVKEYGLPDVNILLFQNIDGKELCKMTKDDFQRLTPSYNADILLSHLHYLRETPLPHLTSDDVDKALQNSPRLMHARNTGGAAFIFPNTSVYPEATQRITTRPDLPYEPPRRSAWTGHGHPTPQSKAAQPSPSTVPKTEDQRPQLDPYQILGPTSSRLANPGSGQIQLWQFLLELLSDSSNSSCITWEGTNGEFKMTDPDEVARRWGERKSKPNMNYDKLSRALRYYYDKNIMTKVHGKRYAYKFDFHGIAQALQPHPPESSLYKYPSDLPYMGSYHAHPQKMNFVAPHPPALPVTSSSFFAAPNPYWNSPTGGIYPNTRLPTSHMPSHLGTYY
Particulars: protein: recombinant; tags: N-terminal GST; dsDNA, one strand shown. Put shortly:
as §1

Another experiment addresses ELF1 (Homo sapiens, UniProt P32519 1-619). Particulars: protein: recombinant; tags: N-terminal GST; dsDNA, one strand shown. Put shortly: as §1
The next experiment concerns the target T5, EHF (Homo sapiens, UniProt Q9NZC4 1-300).
T5 sequence: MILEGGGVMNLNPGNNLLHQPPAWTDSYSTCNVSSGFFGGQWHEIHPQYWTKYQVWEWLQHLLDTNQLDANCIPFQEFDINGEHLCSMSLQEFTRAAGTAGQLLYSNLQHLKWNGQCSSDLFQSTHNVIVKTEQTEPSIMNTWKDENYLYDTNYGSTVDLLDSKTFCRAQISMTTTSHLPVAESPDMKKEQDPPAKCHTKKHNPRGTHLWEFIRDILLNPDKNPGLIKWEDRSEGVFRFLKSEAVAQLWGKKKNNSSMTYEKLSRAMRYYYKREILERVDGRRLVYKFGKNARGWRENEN
Particulars: protein: recombinant; tags: N-terminal GST; dsDNA, one strand shown. Put shortly: as §1

For another experiment, the target named is SPI1 (Homo sapiens, UniProt P17947 1-270). Particulars: protein: recombinant; tags: N-terminal GST; dsDNA, one strand shown. The procedure, abridged:
as §1

The target of a further experiment is SPIB (Homo sapiens, UniProt Q01892 1-262). Particulars: protein: recombinant; tags: N-terminal GST; dsDNA, one strand shown. The procedure, abridged: as §1
Sequence of SPIB (Q01892 whole entry): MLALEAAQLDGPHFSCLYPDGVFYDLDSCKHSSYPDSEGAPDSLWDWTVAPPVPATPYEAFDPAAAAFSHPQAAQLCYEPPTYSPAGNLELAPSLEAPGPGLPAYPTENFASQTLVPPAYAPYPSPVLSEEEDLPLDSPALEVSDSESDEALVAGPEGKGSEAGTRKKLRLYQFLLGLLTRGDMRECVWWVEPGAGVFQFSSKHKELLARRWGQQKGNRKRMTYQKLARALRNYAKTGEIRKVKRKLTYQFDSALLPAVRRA
For the next experiment, the target named is T6, ELK3 (Homo sapiens, UniProt P41970 1-407).
T6 sequence: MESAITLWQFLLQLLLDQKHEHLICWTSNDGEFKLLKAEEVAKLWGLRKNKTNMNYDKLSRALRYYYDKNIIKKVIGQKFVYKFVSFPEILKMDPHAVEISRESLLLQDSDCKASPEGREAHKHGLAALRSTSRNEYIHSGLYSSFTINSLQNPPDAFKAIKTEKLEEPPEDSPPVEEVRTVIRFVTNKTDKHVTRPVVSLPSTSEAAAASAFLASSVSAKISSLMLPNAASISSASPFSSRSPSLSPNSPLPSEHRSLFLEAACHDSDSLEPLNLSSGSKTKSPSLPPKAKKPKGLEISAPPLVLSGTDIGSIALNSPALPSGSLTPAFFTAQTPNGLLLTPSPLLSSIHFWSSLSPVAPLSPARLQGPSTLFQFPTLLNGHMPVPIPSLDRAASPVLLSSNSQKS
Particulars: protein: recombinant; tags: N-terminal GST; dsDNA, one strand shown. Put shortly: as §1

Another experiment deals with T7, FEV (Homo sapiens, UniProt Q99581 1-238).
T7 sequence: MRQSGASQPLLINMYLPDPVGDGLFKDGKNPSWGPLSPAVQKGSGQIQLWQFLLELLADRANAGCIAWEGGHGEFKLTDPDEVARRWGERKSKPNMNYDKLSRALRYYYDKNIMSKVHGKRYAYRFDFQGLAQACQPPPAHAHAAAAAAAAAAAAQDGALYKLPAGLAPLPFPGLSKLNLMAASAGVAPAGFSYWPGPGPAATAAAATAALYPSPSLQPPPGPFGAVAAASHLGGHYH
Particulars: protein: recombinant; tags: N-terminal GST; dsDNA, one strand shown. The procedure, abridged: as §1

The next experiment addresses ETV5 (Homo sapiens, UniProt P41161 1-510). Particulars: protein: recombinant; tags: N-terminal GST; dsDNA, one strand shown. The procedure, abridged: as §1
The target of another experiment is HSF1 (Homo sapiens, UniProt Q00613 1-529). Particulars: protein: recombinant; tags: N-terminal GST; chain copies: 3; dsDNA, one strand shown. The procedure, abridged:
as §1

For a further experiment, the target named is T8, SPIC (Homo sapiens, UniProt Q8N5J4 1-248).
T8 sequence: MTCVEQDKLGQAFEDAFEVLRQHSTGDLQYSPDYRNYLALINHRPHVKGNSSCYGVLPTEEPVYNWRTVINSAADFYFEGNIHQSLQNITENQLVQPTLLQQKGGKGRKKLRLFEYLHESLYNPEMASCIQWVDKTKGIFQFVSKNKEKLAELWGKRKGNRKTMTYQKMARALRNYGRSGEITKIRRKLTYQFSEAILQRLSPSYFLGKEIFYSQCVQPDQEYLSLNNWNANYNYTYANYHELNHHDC
Particulars: protein: recombinant; tags: N-terminal GST; dsDNA, one strand shown. The procedure, abridged:
as §1

The next experiment deals with ELF4 (Homo sapiens, UniProt Q99607 1-663). Particulars: protein: recombinant; tags: N-terminal GST; dsDNA, one strand shown. Put shortly:
as §1

Another experiment has as its target T9, ELK4 (Homo sapiens, UniProt P28324-2 1-405).
T9 sequence: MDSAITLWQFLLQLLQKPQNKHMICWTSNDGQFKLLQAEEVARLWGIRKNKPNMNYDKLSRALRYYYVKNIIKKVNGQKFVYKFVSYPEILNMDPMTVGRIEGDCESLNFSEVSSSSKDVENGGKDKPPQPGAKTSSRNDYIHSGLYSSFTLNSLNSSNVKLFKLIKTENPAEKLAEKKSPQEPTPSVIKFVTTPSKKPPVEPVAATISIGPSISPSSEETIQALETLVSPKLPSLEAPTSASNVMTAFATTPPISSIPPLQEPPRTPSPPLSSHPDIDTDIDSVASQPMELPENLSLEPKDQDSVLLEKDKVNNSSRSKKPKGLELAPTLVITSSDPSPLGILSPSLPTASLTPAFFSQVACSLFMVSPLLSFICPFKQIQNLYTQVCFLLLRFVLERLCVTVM
Particulars: protein: recombinant; tags: N-terminal GST; dsDNA, one strand shown. Put shortly:
as §1

In another experiment the target is T10, ETV2 (Homo sapiens, UniProt O00321 1-342).
T10 sequence: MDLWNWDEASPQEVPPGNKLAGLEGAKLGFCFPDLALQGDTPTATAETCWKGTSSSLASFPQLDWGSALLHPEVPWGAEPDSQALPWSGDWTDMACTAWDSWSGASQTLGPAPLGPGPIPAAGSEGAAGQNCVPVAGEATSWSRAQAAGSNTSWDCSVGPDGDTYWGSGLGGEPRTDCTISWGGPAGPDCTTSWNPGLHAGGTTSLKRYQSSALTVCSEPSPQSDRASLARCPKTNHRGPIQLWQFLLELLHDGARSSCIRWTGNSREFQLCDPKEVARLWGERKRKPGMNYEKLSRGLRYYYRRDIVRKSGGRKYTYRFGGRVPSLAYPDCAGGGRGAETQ
Particulars: protein: recombinant; tags: N-terminal GST; dsDNA, one strand shown. Put shortly: as §1

For the next experiment, the target named is T11, ELF3 (Homo sapiens, UniProt P78545 1-371).
T11 sequence: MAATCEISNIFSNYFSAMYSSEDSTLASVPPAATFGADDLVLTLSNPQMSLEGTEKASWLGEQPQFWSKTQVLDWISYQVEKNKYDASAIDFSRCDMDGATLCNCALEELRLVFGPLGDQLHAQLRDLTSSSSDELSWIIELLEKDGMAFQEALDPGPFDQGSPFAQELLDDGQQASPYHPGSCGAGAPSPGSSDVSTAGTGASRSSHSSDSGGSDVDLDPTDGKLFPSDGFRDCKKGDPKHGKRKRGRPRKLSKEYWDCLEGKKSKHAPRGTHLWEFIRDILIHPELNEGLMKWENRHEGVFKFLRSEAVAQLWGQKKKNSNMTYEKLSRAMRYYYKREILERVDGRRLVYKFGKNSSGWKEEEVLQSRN
Particulars: protein: recombinant; tags: N-terminal GST; dsDNA, one strand shown. Put shortly:
as §1

The next experiment deals with CRX (Homo sapiens, UniProt O43186 1-299). Particulars: protein: recombinant; tags: N-terminal GST; dsDNA, one strand shown. Put shortly: as §1
Sequence of CRX (O43186 whole entry): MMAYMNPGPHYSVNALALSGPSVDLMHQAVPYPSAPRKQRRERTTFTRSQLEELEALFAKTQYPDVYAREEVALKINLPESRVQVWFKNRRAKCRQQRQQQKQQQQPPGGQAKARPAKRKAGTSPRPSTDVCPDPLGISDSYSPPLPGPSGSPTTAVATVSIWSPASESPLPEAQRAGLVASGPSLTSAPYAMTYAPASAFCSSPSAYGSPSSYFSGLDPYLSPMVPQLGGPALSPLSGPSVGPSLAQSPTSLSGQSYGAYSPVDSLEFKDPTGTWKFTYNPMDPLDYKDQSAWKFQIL
For a further experiment, the target named is ETV1 (Homo sapiens, UniProt P50549 1-477). Particulars: protein: recombinant; tags: N-terminal GST; dsDNA, one strand shown. The procedure, abridged:
as §1

Sequence of ELF1 (P32519 whole entry): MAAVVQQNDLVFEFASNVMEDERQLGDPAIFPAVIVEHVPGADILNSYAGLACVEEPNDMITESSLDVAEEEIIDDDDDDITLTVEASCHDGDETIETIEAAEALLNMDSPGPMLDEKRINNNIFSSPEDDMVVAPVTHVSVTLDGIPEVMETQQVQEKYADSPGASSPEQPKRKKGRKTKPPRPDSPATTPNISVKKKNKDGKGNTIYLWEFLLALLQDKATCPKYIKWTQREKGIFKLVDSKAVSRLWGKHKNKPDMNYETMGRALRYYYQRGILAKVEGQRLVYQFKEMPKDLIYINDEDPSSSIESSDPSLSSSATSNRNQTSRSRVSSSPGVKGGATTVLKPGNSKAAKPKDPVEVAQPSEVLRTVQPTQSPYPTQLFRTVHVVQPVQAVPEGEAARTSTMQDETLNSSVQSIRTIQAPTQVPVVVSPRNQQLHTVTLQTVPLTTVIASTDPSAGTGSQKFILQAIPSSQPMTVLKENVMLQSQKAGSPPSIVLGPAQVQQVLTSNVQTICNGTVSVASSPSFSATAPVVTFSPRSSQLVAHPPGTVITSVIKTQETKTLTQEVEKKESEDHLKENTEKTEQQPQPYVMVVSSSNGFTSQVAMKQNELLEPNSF
Sequence of HSF1 (Q00613 whole entry): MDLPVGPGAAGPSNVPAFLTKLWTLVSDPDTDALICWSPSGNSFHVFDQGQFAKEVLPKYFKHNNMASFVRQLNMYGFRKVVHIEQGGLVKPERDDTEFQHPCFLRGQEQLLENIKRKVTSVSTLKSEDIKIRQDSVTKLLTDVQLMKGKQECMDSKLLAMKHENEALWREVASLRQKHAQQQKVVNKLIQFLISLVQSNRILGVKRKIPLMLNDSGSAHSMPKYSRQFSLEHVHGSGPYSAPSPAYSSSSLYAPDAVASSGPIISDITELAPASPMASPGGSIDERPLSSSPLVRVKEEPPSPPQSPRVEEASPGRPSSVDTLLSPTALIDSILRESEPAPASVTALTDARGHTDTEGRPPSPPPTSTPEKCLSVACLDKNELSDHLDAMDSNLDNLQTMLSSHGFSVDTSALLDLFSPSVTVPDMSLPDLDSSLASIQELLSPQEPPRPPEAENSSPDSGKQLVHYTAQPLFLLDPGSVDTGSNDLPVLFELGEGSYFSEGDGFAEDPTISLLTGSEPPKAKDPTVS
Sequence of ETV1 (P50549 whole entry): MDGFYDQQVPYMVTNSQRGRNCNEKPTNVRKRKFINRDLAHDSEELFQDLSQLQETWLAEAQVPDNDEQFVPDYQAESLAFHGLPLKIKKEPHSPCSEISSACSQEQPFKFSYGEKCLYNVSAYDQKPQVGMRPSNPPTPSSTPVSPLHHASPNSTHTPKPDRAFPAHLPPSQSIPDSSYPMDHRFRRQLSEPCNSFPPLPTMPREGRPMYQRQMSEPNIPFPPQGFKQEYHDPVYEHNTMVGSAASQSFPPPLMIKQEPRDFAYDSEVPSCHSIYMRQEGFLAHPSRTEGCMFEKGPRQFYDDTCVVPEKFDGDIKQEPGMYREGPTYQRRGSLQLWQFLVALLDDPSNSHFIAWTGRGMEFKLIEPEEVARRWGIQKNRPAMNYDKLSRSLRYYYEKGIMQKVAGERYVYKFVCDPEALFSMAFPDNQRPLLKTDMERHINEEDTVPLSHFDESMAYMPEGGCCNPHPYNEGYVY
Sequence of ETV5 (P41161 whole entry): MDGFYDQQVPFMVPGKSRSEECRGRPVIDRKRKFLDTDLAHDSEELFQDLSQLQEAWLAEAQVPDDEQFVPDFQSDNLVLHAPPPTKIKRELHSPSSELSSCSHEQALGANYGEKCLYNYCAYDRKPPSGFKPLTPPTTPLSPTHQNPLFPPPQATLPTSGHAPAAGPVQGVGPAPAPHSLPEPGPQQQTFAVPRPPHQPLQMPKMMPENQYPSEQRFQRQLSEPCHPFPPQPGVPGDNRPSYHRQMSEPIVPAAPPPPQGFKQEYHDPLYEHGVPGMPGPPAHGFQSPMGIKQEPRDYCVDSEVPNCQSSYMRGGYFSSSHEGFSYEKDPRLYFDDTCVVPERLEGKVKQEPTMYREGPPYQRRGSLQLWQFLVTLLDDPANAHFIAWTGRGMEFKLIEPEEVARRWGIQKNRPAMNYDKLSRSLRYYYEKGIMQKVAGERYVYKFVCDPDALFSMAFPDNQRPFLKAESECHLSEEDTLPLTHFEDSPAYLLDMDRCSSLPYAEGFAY
Sequence of ELF4 (Q99607 whole entry): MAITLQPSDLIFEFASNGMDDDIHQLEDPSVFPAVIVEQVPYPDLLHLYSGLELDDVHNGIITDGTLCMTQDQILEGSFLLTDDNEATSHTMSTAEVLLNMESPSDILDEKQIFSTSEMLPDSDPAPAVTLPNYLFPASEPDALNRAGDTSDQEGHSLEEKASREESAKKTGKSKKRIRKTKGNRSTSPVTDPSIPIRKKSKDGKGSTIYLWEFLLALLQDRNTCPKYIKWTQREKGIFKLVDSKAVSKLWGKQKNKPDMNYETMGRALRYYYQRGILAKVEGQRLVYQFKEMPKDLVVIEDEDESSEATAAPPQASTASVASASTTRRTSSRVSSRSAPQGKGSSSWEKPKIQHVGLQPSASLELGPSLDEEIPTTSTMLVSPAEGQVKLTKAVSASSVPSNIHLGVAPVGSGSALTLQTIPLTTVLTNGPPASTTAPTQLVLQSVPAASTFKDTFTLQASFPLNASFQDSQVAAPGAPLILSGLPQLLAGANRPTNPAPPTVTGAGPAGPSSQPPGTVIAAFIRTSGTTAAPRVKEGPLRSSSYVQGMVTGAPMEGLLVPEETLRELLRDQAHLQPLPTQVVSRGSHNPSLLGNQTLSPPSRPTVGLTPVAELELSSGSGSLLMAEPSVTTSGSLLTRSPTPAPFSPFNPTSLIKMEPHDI

Take CATTAT: the binding signal was 1.19 fold enrichment (6-mer frequency, TF over GST control) with FLI1; 1.13 fold enrichment (6-mer frequency, TF over GST control) with ELK1; 1.06 fold enrichment (6-mer frequency, TF over GST control) with GABPA; 1.15 fold enrichment (6-mer frequency, TF over GST control) with ERG; 1.16 fold enrichment (6-mer frequency, TF over GST control) in the experiment with ELF1; 1.18 fold enrichment (6-mer frequency, TF over GST control) in the experiment with EHF. For the same sequence, the binding signal in the experiment with SPI1 was 1.11 fold enrichment (6-mer frequency, TF over GST control); in the experiment with SPIB, 1.18 fold enrichment (6-mer frequency, TF over GST control); in the experiment with ELK3 it was 1.13 fold enrichment (6-mer frequency, TF over GST control); with FEV, 1.18 fold enrichment (6-mer frequency, TF over GST control); with ETV5, 1.09 fold enrichment (6-mer frequency, TF over GST control); in the experiment with HSF1, 1.26 fold enrichment (6-mer frequency, TF over GST control). The binding signal is 1.25 fold enrichment (6-mer frequency, TF over GST control) in the experiment with SPIC; 1.21 fold enrichment (6-mer frequency, TF over GST control) with ELF4; 1.28 fold enrichment (6-mer frequency, TF over GST control) with ELK4; 1.05 fold enrichment (6-mer frequency, TF over GST control) in the experiment with ETV2; 1.33 fold enrichment (6-mer frequency, TF over GST control) with ELF3; 1.65 fold enrichment (6-mer frequency, TF over GST control) with CRX. In the experiment with ETV1, the binding signal was 1.32 fold enrichment (6-mer frequency, TF over GST control).

The record behind these values is publication PMC7862700, “An all-to-all approach to the identification of sequence-specific readers for epigenetic DNA modifications on cytosine”.
